“And” between values parts separate entries of the source, which are not always exact repeats. Equal values may be shown once. In all, about 5,500 compounds went through this assay and about 2,000 (36%) were called active. About 18% were inconclusive and are not listed. Rule as the data show it: active = normalized growth mostly below about 0.91 (no sharp cut-off); inconclusive = no clear call, values can overlap the other calls; inactive = mostly above about 0.92. The list shows a part of the results.
Experiment: chemical genetic growth profiling, strain panel (AID 1159580);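 also: tested at 20 µM; growth read once vehicle control cultures reached saturation at 30 °C; 1 = growth at the plate median or of vehicle wells; lower values mean less growth of the strain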
Details: S. cerevisiae deletion strains, growth OD

Measured: normalized growth

CN(C)CCCN1c2ccccc2Sc2ccc(Cl)cc21
0.739 (active) and 0.979 (inactive): locus YJL095W, strain BCK1, stronger effect = lower value
active: locus YAL021C, strain ccr4, stronger effect = lower value 0.0773 | locus YAL026C, strain drs2, stronger effect = lower value 0.0621 | locus YAL030W, strain snc1, stronger effect = lower value 0.0722 | locus YBL061C, strain skt5, stronger effect = lower value 0.0759 | locus YBR009C, strain hhf1, stronger effect = lower value 0.0662 | locus YBR021W, strain FUR4, stronger effect = lower value 0.612 | locus YBR023C, strain chs3, stronger effect = lower value 0.0864 | locus YBR171W, strain sec66, stronger effect = lower value 0.351 | locus YBR231C, strain swc5, stronger effect = lower value 0.0709 | locus YBR279W, strain paf1, stronger effect = lower value 0.165 | locus YCL011C, strain gbp2, stronger effect = lower value 0.068 | locus YCL016C, strain dcc1, stronger effect = lower value 0.165 | locus YCL069W, strain vba3, stronger effect = lower value 0.131 | locus YCR088W, strain abp1, stronger effect = lower value 0.0794 | locus YDL035C, strain GPR1, stronger effect = lower value 0.853 | locus YDL040C, strain nat1, stronger effect = lower value 0.14 | locus YDR001C, strain nth1, stronger effect = lower value 0.119 | locus YDR069C, strain doa4, stronger effect = lower value 0.0779 | locus YDR159W, strain sac3, stronger effect = lower value 0.274 | locus YDR162C, strain NBP2, stronger effect = lower value 0.599 | locus YDR195W, strain ref2 0.155 | locus YDR297W, strain sur2, stronger effect = lower value 0.0894 | locus YDR334W, strain swr1, stronger effect = lower value 0.0746 | locus YDR335W, strain msn5, stronger effect = lower value 0.158 | locus YDR392W, strain spt3, stronger effect = lower value 0.351 | locus YEL003W, strain gim4, stronger effect = lower value 0.0681 | locus YEL037C, strain rad23, stronger effect = lower value 0.0964 | locus YEL061C, strain CIN8 (second series), stronger effect = lower value 0.4 | locus YER015W, strain faa2, stronger effect = lower value 0.111 | locus YER016W, strain bim1, stronger effect = lower value 0.102 | locus YFR010W, strain ubp6, stronger effect = lower value 0.111 | locus YGL167C, strain pmr1, stronger effect = lower value 0.562 | locus YGL173C, strain kem1, stronger effect = lower value 0.501 | locus YGL227W, strain vid30, stronger effect = lower value 0.103 | locus YGL253W, strain hxk2, stronger effect = lower value 0.0994 | locus YHR013C, strain ard1, stronger effect = lower value 0.513 | locus YHR027C, strain rpn1, stronger effect = lower value 0.082 | locus YHR142W, strain chs7, stronger effect = lower value 0.116 | locus YJL092W, strain hpr5, stronger effect = lower value 0.0961 | locus YJL095W, strain BCK1 (second series), stronger effect = lower value 0.0651 | locus YJL115W, strain asf1, stronger effect = lower value 0.183 | locus YJL129C, strain trk1, stronger effect = lower value 0.159 | locus YJL154C, strain vps35, stronger effect = lower value 0.0684 | locus YJL164C, strain tpk1, stronger effect = lower value 0.0728 | locus YJL166W, strain qcr8, stronger effect = lower value 0.0785 | locus YKL160W, strain elf1, stronger effect = lower value 0.229 | locus YKR026C, strain gcn3, stronger effect = lower value 0.151 | locus YKR091W, strain srl3, stronger effect = lower value 0.0828 | locus YLL001W, strain dnm1, stronger effect = lower value 0.11 | locus YLL026W, stronger effect = lower value 0.0697 | locus YLL041C, strain sdh2, stronger effect = lower value 0.0922 | locus YLR027C, strain aat2, stronger effect = lower value 0.0702 | locus YLR039C, strain RIC1, stronger effect = lower value 1.67 [resistant] | locus YLR221C, strain rsa3, stronger effect = lower value 0.11 | locus YLR258W, strain gsy2, stronger effect = lower value 0.0787 | locus YLR262C, strain YPT6 (second series), stronger effect = lower value 0.165 | locus YLR262C, strain YPT6, stronger effect = lower value 1.54 [resistant] | locus YLR320W, strain mms22, stronger effect = lower value 0.181 | locus YLR342W, strain FKS1 (second series), stronger effect = lower value 0.746 | locus YLR342W, strain FKS1, stronger effect = lower value 0.0779 | locus YLR357W, strain rsc2, stronger effect = lower value 0.18 | locus YLR370C, strain arc18, stronger effect = lower value 0.067 | locus YLR384C, strain iki3, stronger effect = lower value 0.102 | locus YLR418C, strain cdc73, stronger effect = lower value 0.804 | locus YML120C, strain ndi1, stronger effect = lower value 0.082 | locus YMR058W, strain fet3, stronger effect = lower value 0.0939 | locus YMR125W, strain sto1, stronger effect = lower value 0.0861 | locus YMR129W, stronger effect = lower value 0.0771 | locus YMR205C, strain PFK2, stronger effect = lower value 0.719 | locus YMR231W, strain pep5, stronger effect = lower value 0.0725 | locus YNL071W, strain lat1, stronger effect = lower value 0.218 | locus YNL153C, strain GIM3, stronger effect = lower value 0.86 and 0.732 | locus YNL209W, strain ssb2, stronger effect = lower value 0.101 | locus YNL248C, strain rpa49, stronger effect = lower value 0.461 | locus YNR049C, strain mso1, stronger effect = lower value 0.0933 | locus YOR001W, strain rrp6, stronger effect = lower value 0.143 | locus YOR070C, strain gyp1, stronger effect = lower value 0.0696 | locus YOR080W, strain dia2, stronger effect = lower value 0.18 | locus YOR083W, strain WHI5, stronger effect = lower value 0.0877 | locus YOR106W, strain vam3, stronger effect = lower value 0.0702 | locus YOR265W, strain rbl2, stronger effect = lower value 0.0766 | locus YOR270C, strain vph1, stronger effect = lower value 0.331 | locus YOR290C, strain snf2, stronger effect = lower value 0.122 | locus YPL051W, strain arl3, stronger effect = lower value 0.229 | locus YPL078C, strain atp4, stronger effect = lower value 0.586 | locus YPL106C, strain sse1, stronger effect = lower value 0.109 | locus YPL240C, strain hsp82, stronger effect = lower value 0.0839
inactive: locus YAL040C, strain CLN3, stronger effect = lower value 0.992 | locus YBR229C, strain ROT2, stronger effect = lower value 1.01 | locus YCL029C, strain bik1, stronger effect = lower value 1.03 | locus YDL005C, strain med2, stronger effect = lower value 1.01 | locus YDL074C, strain BRE1, stronger effect = lower value 0.87 | locus YDL101C, strain DUN1, stronger effect = lower value 0.992 | locus YDL185W, strain tfp1, stronger effect = lower value 1.01 | locus YDL192W, strain arf1, stronger effect = lower value 1.01 | locus YDR101C, strain arx1, stronger effect = lower value 0.98 | locus YDR137W, strain rgp1, stronger effect = lower value 0.903 | locus YDR318W, strain mcm21, stronger effect = lower value 0.999 | locus YDR363W, strain ESC2, stronger effect = lower value 0.953 | locus YDR388W, stronger effect = lower value 0.98 | locus YDR502C, strain sam2, stronger effect = lower value 0.974 | locus YEL061C, strain CIN8, stronger effect = lower value 0.983 | locus YER002W, strain NOP16, stronger effect = lower value 0.972 | locus YER110C, stronger effect = lower value 1.04 | locus YER111C, strain swi4, stronger effect = lower value 0.977 | locus YER155C, strain BEM2 (second series), stronger effect = lower value 1.12 | locus YER155C, strain BEM2, stronger effect = lower value 1.02 | locus YER167W, strain BCK2, stronger effect = lower value 1.01 | locus YGL078C, strain dbp3, stronger effect = lower value 1.01 | locus YGL086W, strain mad1, stronger effect = lower value 0.936 | locus YGL240W, strain doc1, stronger effect = lower value 0.92 | locus YGL248W, strain PDE1, stronger effect = lower value 0.994 | locus YGR078C, strain PAC10, stronger effect = lower value 0.889 and 0.997 | locus YGR135W, strain pre9, stronger effect = lower value 0.913 | locus YGR252W, strain gcn5, stronger effect = lower value 0.78 | locus YHR030C, strain SLT2, stronger effect = lower value 0.948 and 0.983 | locus YHR079C, strain IRE1 (second series), stronger effect = lower value 1.01 | locus YHR079C, strain IRE1, stronger effect = lower value 0.984 | locus YHR094C, strain hxt1, stronger effect = lower value 1 | locus YHR129C, strain ARP1, stronger effect = lower value 1 | locus YHR200W, strain rpn10, stronger effect = lower value 1.01 | locus YIL066C, strain RNR3, stronger effect = lower value 0.936 | locus YIL073C, strain SPO22, stronger effect = lower value 0.979 | locus YIL125W, strain kgd1, stronger effect = lower value 1 | locus YIR030C, strain dcg1, stronger effect = lower value 1.02 | locus YJL134W, strain LCB3, stronger effect = lower value 0.998 | locus YJL168C, strain set2, stronger effect = lower value 1.01 | locus YJL187C, strain SWE1 (second series), stronger effect = lower value 0.949 | locus YJR043C, strain POL32, stronger effect = lower value 1.02 | locus YJR066W, strain TOR1, stronger effect = lower value 0.974 | locus YJR075W, strain HOC1, stronger effect = lower value 0.933 | locus YKL009W, strain mrt4, stronger effect = lower value 1.02 | locus YKL068W, stronger effect = lower value 1.01 | locus YKL085W, strain MDH1 (second series), stronger effect = lower value 0.975 | locus YKL085W, strain MDH1, stronger effect = lower value 0.975 | locus YKL190W, strain CNB1, stronger effect = lower value 0.949 | locus YKR001C, strain vps1, stronger effect = lower value 0.919 | locus YLR058C, strain SHM2, stronger effect = lower value 0.986 | locus YLR102C, strain apc9, stronger effect = lower value 1 | locus YLR113W, strain HOG1, stronger effect = lower value 0.982 | locus YLR268W, strain sec22, stronger effect = lower value 1.01 | locus YLR330W, strain CHS5, stronger effect = lower value 1 | locus YLR371W, strain rom2, stronger effect = lower value 1.01 | locus YML016C, strain PPZ1, stronger effect = lower value 1 | locus YML032C, strain rad52, stronger effect = lower value 0.964 | locus YML124C, strain tub3, stronger effect = lower value 1.01 | locus YMR078C, strain ctf18, stronger effect = lower value 1.01 | locus YMR223W, strain ubp8, stronger effect = lower value 0.958 | locus YMR263W, strain SAP30, stronger effect = lower value 0.955 | locus YMR307W, strain GAS1, stronger effect = lower value 1.02 | locus YNL067W, strain RPL9B, stronger effect = lower value 0.993 | locus YNL175C, strain NOP13, stronger effect = lower value 0.967 | locus YNL183C, strain NPR1, stronger effect = lower value 0.917 | locus YNL197C, strain WHI3, stronger effect = lower value 0.98 | locus YNL224C, strain SQS1, stronger effect = lower value 0.984 | locus YNL233W, strain BNI4, stronger effect = lower value 0.937 | locus YNL250W, strain rad50, stronger effect = lower value 1.02 | locus YNL271C, strain bni1, stronger effect = lower value 1.01 | locus YNL298W, strain CLA4, stronger effect = lower value 1.02 | locus YNL307C, strain MCK1, stronger effect = lower value 1.01 | locus YNL322C, strain KRE1 (second series), stronger effect = lower value 1.07 | locus YNL322C, strain KRE1, stronger effect = lower value 0.974 | locus YNR052C, strain pop2, stronger effect = lower value 0.94 | locus YOL006C, strain TOP1, stronger effect = lower value 0.733 | locus YOL012C, strain htz1 0.856 | locus YOL147C, strain pex11, stronger effect = lower value 1.02 | locus YOR061W, strain CKA2, stronger effect = lower value 0.948 | locus YOR069W, strain VPS5, stronger effect = lower value 1 | locus YOR083W, strain WHI5 (second series), stronger effect = lower value 0.935 | locus YOR136W, strain idh2, stronger effect = lower value 1.03 | locus YOR144C, strain elg1, stronger effect = lower value 1.01 | locus YOR184W, strain ser1, stronger effect = lower value 1.04 | locus YOR231W, strain MKK1, stronger effect = lower value 0.986 | locus YOR316C, strain cot1, stronger effect = lower value 1 | locus YPL241C, strain CIN2, stronger effect = lower value 0.988 and 0.985 | locus YPL256C, strain CLN2, stronger effect = lower value 0.97 | locus YPR119W, strain clb2, stronger effect = lower value 1.01 | locus YPR141C, strain kar3, stronger effect = lower value 1.02 | locus YPR163C, strain tif3, stronger effect = lower value 0.988 | locus YPR167C, strain met16, stronger effect = lower value 1.02 | strain wtn01, stronger effect = lower value 0.969

From PubChem BioAssay AID1159580 (chemical genetic matrix, 2015)
